# Assay outcomes (PubChem)
# Hits are enriched below; roughly 1.5% of the tested compounds scored in any of these assays.
# S1P3 antag – blocks the human S1P3 receptor; AID 485; hit rate 0.27% among 170,000; CHO S1P3 NFAT-BLA reporter, FRET fluorescence, antagonist mode; inhibition, % at 4.98 µM;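 active = inhibition above the plate cutoff, the mean inhibition of test wells on that plate plus 3 SD, cut at about 28% in these data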;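 also: cells challenged with S1P at its EC80 of 0.8 µM; blue over green emission ratio from cleaved BLA substrate after 4 h stimulation; 0% = S1P-stimulated wells and 100% = unstimulated DMSO-only wells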
# Insulin prom up – MIN6 insulin promoter up-regulation; MIN6 insulin promoter-GFP reporter, high-content imaging; active compounds read high; hit rate 0.3% among 190,000; z-score at 5 µM;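 active = z-score above 3 at 5 µM with at least 500 cells counted in the well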
# Hsp70 act – transcriptional activators of Hsp70. AID 1203. hit rate 0.04% among 200,000. activation, % at 10 µM. HeLa Hsp70 promoter luciferase reporter, luminescence; scaled: vehicle 0, proteasome-inhibitor control 100%;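 active = activation above the mean across all tested compounds plus 3 SD, cutoff set per campaign, cut at about 5.5% in these data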;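 also: 100% = MG132 at 30 µM as the positive control and 0% = DMSO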
# S1P4 agonist – human S1P4 receptor agonism; S1P4-expressing cell line, agonist reporter assay; hit rate 0.35% among 220,000; AID 1509; activation, % at 4.98 µM; in the data active = activation above about 11%;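 also: 0% = DMSO vehicle and 100% = reference agonist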
# Target sequence (O95977 whole entry, looked up): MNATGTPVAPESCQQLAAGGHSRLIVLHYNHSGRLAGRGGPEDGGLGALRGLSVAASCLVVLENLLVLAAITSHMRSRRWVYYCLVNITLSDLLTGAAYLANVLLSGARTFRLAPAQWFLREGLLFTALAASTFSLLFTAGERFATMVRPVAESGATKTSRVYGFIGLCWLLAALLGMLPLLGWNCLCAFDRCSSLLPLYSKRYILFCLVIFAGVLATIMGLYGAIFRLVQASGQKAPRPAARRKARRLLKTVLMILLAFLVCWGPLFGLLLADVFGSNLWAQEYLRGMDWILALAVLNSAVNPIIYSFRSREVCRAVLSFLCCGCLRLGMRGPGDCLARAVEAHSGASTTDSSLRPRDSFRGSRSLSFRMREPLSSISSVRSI
# Insulin prom inh – TRM-6 insulin promoter activity inhibition; TRM-6 cells (human fetal islet line), insulin promoter-eGFP reporter, imaging; reporter expression induced with tamoxifen; inhibition, % at 2 µM; hit rate 0.9% among 130,000;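 active = inhibition above the mean plus 3 SD, with well images judged a real hit on visual review, cut at about 60% in these data, passing the limit was not always enough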
# S1P4 antag – human S1P4 receptor antagonism. hit rate 0.26% among 220,000. O95977. AID 1510. S1P4-expressing cells, antagonist mode, reporter read-out. inhibition, % at 4.98 µM; in the data active = inhibition above about 29%;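 also: 0% = wells stimulated with agonist and 100% = vehicle wells without agonist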
# * hit, by the source's call; i = inactive; ? = inconclusive; . = no result shown.
SMILES,S1P3 antag,Insulin prom up,Hsp70 act,S1P4 agonist,Insulin prom inh,S1P4 antag
Cc1ccc(CNc2nc(-c3cccs3)nc3ccccc23)cc1,2,-0.71,0,0,.,-8
COc1ccc(N(C(C)C(=O)N2CCC(Cc3ccccc3)CC2)S(C)(=O)=O)cc1 (stereo not given),-8,-2.1,0,0,.,-3
CC(C)(C)C(=O)/C(=C/c1ccncc1)n1cncn1,5,-0.25,0,-2,.,-6
COc1ccccc1CN1CCNC(=O)C1CC(=O)NCCOc1cccnc1 (stereo not given),-17,-0.76,0,1,.,2
CCN(CC)CCn1c(=S)[nH]c2cc(Cl)ccc2c1=O,.,-1.2,0,0,.,0
Cc1cc(OCC(=O)NCCCN(C)C)cc(C)c1Br,-38,0.13,0,-2,64,-1
N#C/C(=C/c1cccs1)c1nc2ccccc2[nH]1,9,-0.2,0,2,75*,-12
CCN(CC)c1ccc(-c2nn3c(-c4cccnc4)nnc3s2)cc1,.,2.7,0,0,-53,-9
Cc1ccc(-c2ccc(S(=O)(=O)N3CCCC3)cc2)cc1,-16,-0.63,0,0,.,-14
CCOC(=O)N1CCN(C(=O)CSc2ccc(-c3ccccc3)nn2)CC1,-7,.,0,-1,-3,-25
CSC(=S)N/N=C(\C)c1ccc(Br)cc1,-9,0.11,0,0,.,15
CCCCN(CCCC)C(=O)C[n+]1cccc(/C=N/O)c1,-13,0.58,0,0,71*,1
CNc1nc(N)nc(OC(C(F)(F)F)C(F)(F)F)n1,-16,-1.3,0,-1,12,-3
COC(=O)c1ccc(CSc2nc3ccccc3o2)cc1,16,1.1,0,1,81*,-12
COc1cccc(CCC(=O)O)c1OC,-3,.,0,0,89*,2
COc1ccccc1/C=C/C(=C1/C(=O)N(c2ccccc2)N=C1C)c1ccc(C)cc1,-3,-0.02,0,2,71*,6
Cn1c(=O)c(Oc2ccc(F)cc2)c(O)c2ccccc21,-20,-0.05,0,1,64*,-5
COc1ccc(CC(=O)OCC(=O)NC(=O)NC23CC4CC(CC(C4)C2)C3)cc1,.,0.07,0,1,-19,1
CCC(CC)NC(=O)Nc1cccc(C)c1C,-7,0.74,0,1,16,0
Cc1cc(NC(=O)c2ccc3c(c2)OCCO3)no1,0,0.36,0,0,-61,-2
COc1ccccc1C(=O)Oc1cc(N)n(S(=O)(=O)c2ccc(C)cc2)n1,6,1,0,1,79*,-6
COc1ccc(-c2cc(OC)c3ccccc3n2)cc1,-1,0.18,0,0,31,-12
CC(C)(C)c1nnc(NC(=O)CN2C(=O)C3C4C=CC(C4)C3C2=O)s1 (stereo not given),-17,0.24,0,0,75*,-5
COc1ccc(/C(C)=N/OCC(=O)Nc2nc3ccccc3s2)cc1,-8,0.23,0,0,-48,-10
O=C(NN1CCOCC1)c1cc(-c2cccs2)nc2ccccc12,-22,0.46,0,2,-57,-4
SMILES,S1P3 antag,Insulin prom up,Hsp70 act,S1P4 agonist,Insulin prom inh,S1P4 antag
Cn1nnnc1SCC(=O)c1ccc(Br)s1,.,2.4,0,-2,-9,0
CCCNC(=O)c1nnsc1S(=O)(=O)c1ccc(Cl)cc1,-2,0.75,0,-3,i,64*
C/C(=N\NC(=O)c1ccn(C)n1)c1ccc(NC(=O)C2CCCC2)cc1,5,0.4,0,2,71*,3
Cc1ccc(CNC(=O)CCC(=O)c2cccs2)cc1,.,0.27,0,-4,.,8
COCCN1C(=O)c2ccccc2C(C(=O)NCCN(C)C)C1c1ccc(F)cc1 (stereo not given),.,-0.37,0,2,79*,-2
C=CCNc1nc(SCC=C)nc2ccsc12,.,-0.23,0,0,83*,-17
Cc1ccc2sc(NNC(=O)c3cc(-c4cccs4)nc4ccccc34)nc2c1C,-18,-0.13,0,4,55,-8
COCCCn1cnc2c(c1=O)c1nc3ccccc3nc1n2-c1ccccc1,-24,.,0,1,91*,-5
Cc1ccc(S(=O)(=O)N2CCSC2=Nc2ccccc2)cc1,9,1.3,.,2,.,-22
CCOC(=O)C1=C(CBr)NC(=O)NC1C (stereo not given),-10,1,0,1,.,-4
CC(C)c1cc(C(N)=O)c(NC(=O)C2CCC2)s1,27,.,0,1,81*,-22
Cc1nnc(SCC(=O)c2ccc([N+](=O)[O-])cc2)s1,2,.,0,0,.,-1
COc1cccc2c(=O)n(CC(=O)Nc3ccc(F)cc3)ccc12,.,0.1,0,0,.,-4
Cn1c(Cc2ccccc2)nnc1SCC(=O)c1ccc(Br)s1,-4,0.36,0,-1,95*,-7
COc1ccc(OC)c2[nH]c(=O)c(CCNC(=O)c3ccc(S(=O)(=O)N4CCCCC4)cc3)cc12,0,0.19,0,-1,.,-19
C=CCOCCN1C(=O)C2C(c3ccccc3)C=CC(c3ccccc3)C2C1=O (stereo not given),.,-0.35,0,-4,-41,6
O=C(Oc1cccnc1)c1ccccc1[N+](=O)[O-],11,0.65,0,2,?,8
COc1ccc(CCNC(=O)CSc2ncn[nH]2)cc1,.,-0.19,0,0,86*,1
CCn1c2ccccc2c2nnc(SCC(=O)Nc3cc(C)on3)nc21,0,4*,0,1,-43,-9
CC(=O)Nc1ccc(S(=O)(=O)Oc2ccccc2N2CCCCC2)cc1,7,0.05,.,0,.,-4
CCOc1ccc(OCCN2CCCCC2)cc1,-12,0.21,1,5,62*,-3
N#Cc1ccc2c(c1)nc1ccccn12,4,-0.24,0,2,79*,-8
Cc1nnc(NC(=O)CSc2nnc(Cc3ccccc3)n2-c2ccccc2)s1,-20,0.42,0,0,i,6
O=C(OCCN=C1NS(=O)(=O)c2ccccc21)c1ccco1,-4,0.39,0,-1,38,8
O=C(O)CSCCc1ccccn1,56*,0.73,0,1,.,-14
O=C(NC1(C(F)(F)F)NC(=O)N(c2ccc(F)c(Cl)c2)C1=O)c1ccncc1 (stereo not given),.,4.5*,0,0,27,-7
Cc1ccc(S(=O)(=O)n2nc(OC(=O)c3ccco3)cc2N)cc1,-8,.,0,0,.,-5
CNC(=O)C(=O)N/N=C/c1cccnc1,8,1.1,.,0,.,13
